“And” between values parts separate entries of the source, which are not always exact repeats. Identical values can stand only once. Hit rate of the full screen: of about 5,500 compounds, about 2,000 (36%) were called active. Not shown: some 18% with an inconclusive outcome. Cut-off read from the data, not from the text of the source: active = normalized growth mostly below about 0.91 (no sharp cut-off); inconclusive = no clear call, values can overlap the other calls; inactive = mostly above about 0.92. The list shows a part of the results. A structure can be active in one record and inactive in another.
Experiment: chemical genetic growth profiling, strain panel (AID 1159580);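 note: tested at 20 µM; growth read once vehicle control cultures reached saturation at 30 °C; 1 = growth at the plate median or of vehicle wells; lower values mean less growth of the strain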
Conditions: growth OD

What does the source list for `NCC(O)c1ccc(O)cc1` (stereo not given)?
normalized growth (S. cerevisiae deletion strains, locus YKL009W, strain mrt4, stronger effect = lower value): 1.01 (inactive); normalized growth (S. cerevisiae deletion strains, locus YKL068W, stronger effect = lower value): 0.984 (inactive); normalized growth (S. cerevisiae deletion strains, locus YKL085W, strain MDH1 (second series), stronger effect = lower value): 0.989 (inactive); normalized growth (S. cerevisiae deletion strains, locus YKL085W, strain MDH1, stronger effect = lower value): 0.989 (inactive); normalized growth (S. cerevisiae deletion strains, locus YKL160W, strain elf1, stronger effect = lower value): 0.998 (inactive); normalized growth (S. cerevisiae deletion strains, locus YKL190W, strain CNB1, stronger effect = lower value): 1 (inactive); normalized growth (S. cerevisiae deletion strains, locus YKR001C, strain vps1, stronger effect = lower value): 0.967 (inactive); normalized growth (S. cerevisiae deletion strains, locus YKR026C, strain gcn3, stronger effect = lower value): 0.998 (inactive); normalized growth (S. cerevisiae deletion strains, locus YKR091W, strain srl3, stronger effect = lower value): 0.999 (inactive); normalized growth (S. cerevisiae deletion strains, locus YLL001W, strain dnm1, stronger effect = lower value): 1 (inactive); normalized growth (S. cerevisiae deletion strains, locus YLL026W, stronger effect = lower value): 0.99 (inactive); normalized growth (S. cerevisiae deletion strains, locus YLL041C, strain sdh2, stronger effect = lower value): 1.01 (inactive); normalized growth (S. cerevisiae deletion strains, locus YLR027C, strain aat2, stronger effect = lower value): 0.993 (inactive); normalized growth (S. cerevisiae deletion strains, locus YLR039C, strain RIC1, stronger effect = lower value): 1.02 (inactive); normalized growth (S. cerevisiae deletion strains, locus YLR058C, strain SHM2, stronger effect = lower value): 0.995 (inactive); normalized growth (S. cerevisiae deletion strains, locus YLR102C, strain apc9, stronger effect = lower value): 0.972 (inactive); normalized growth (S. cerevisiae deletion strains, locus YLR113W, strain HOG1, stronger effect = lower value): 1.02 (inactive); normalized growth (S. cerevisiae deletion strains, locus YLR221C, strain rsa3, stronger effect = lower value): 1 (inactive); normalized growth (S. cerevisiae deletion strains, locus YLR258W, strain gsy2, stronger effect = lower value): 1.01 (inactive); normalized growth (S. cerevisiae deletion strains, locus YLR262C, strain YPT6 (second series), stronger effect = lower value): 0.983 (inactive); normalized growth (S. cerevisiae deletion strains, locus YLR262C, strain YPT6, stronger effect = lower value): 1.06 (inactive); normalized growth (S. cerevisiae deletion strains, locus YLR268W, strain sec22, stronger effect = lower value): 0.922 (inactive); normalized growth (S. cerevisiae deletion strains, locus YLR320W, strain mms22, stronger effect = lower value): 1.04 (inactive); normalized growth (S. cerevisiae deletion strains, locus YLR330W, strain CHS5, stronger effect = lower value): 0.996 (inactive); normalized growth (S. cerevisiae deletion strains, locus YLR342W, strain FKS1 (second series), stronger effect = lower value): 1.03 (inactive); normalized growth (S. cerevisiae deletion strains, locus YLR342W, strain FKS1, stronger effect = lower value): 0.981 (inactive); normalized growth (S. cerevisiae deletion strains, locus YLR357W, strain rsc2, stronger effect = lower value): 0.973 (inactive); normalized growth (S. cerevisiae deletion strains, locus YLR370C, strain arc18, stronger effect = lower value): 1.01 (inactive); normalized growth (S. cerevisiae deletion strains, locus YLR371W, strain rom2, stronger effect = lower value): 0.981 (inactive); normalized growth (S. cerevisiae deletion strains, locus YLR384C, strain iki3, stronger effect = lower value): 1 (inactive); normalized growth (S. cerevisiae deletion strains, locus YLR418C, strain cdc73, stronger effect = lower value): 0.967 (inactive); normalized growth (S. cerevisiae deletion strains, locus YML016C, strain PPZ1, stronger effect = lower value): 0.998 (inactive); normalized growth (S. cerevisiae deletion strains, locus YML032C, strain rad52, stronger effect = lower value): 0.962 (inactive); normalized growth (S. cerevisiae deletion strains, locus YML120C, strain ndi1, stronger effect = lower value): 1.01 (inactive); normalized growth (S. cerevisiae deletion strains, locus YML124C, strain tub3, stronger effect = lower value): 0.99 (inactive); normalized growth (S. cerevisiae deletion strains, locus YMR058W, strain fet3, stronger effect = lower value): 1.02 (inactive); normalized growth (S. cerevisiae deletion strains, locus YMR078C, strain ctf18, stronger effect = lower value): 0.968 (inactive); normalized growth (S. cerevisiae deletion strains, locus YMR125W, strain sto1, stronger effect = lower value): 0.993 (inactive); normalized growth (S. cerevisiae deletion strains, locus YMR129W, stronger effect = lower value): 1.01 (inactive); normalized growth (S. cerevisiae deletion strains, locus YMR205C, strain PFK2, stronger effect = lower value): 0.994 (inactive); normalized growth (S. cerevisiae deletion strains, locus YMR223W, strain ubp8, stronger effect = lower value): 0.997 (inactive); normalized growth (S. cerevisiae deletion strains, locus YMR231W, strain pep5, stronger effect = lower value): 0.995 (inactive); normalized growth (S. cerevisiae deletion strains, locus YMR263W, strain SAP30, stronger effect = lower value): 0.727 (active) and 1 (inactive); normalized growth (S. cerevisiae deletion strains, locus YMR307W, strain GAS1, stronger effect = lower value): 0.985 (inactive); normalized growth (S. cerevisiae deletion strains, locus YNL067W, strain RPL9B, stronger effect = lower value): 0.991 (inactive); normalized growth (S. cerevisiae deletion strains, locus YNL071W, strain lat1, stronger effect = lower value): 1.01 (inactive); normalized growth (S. cerevisiae deletion strains, locus YNL128W, strain TEP1, stronger effect = lower value): 0.993 (inactive); normalized growth (S. cerevisiae deletion strains, locus YNL153C, strain GIM3, stronger effect = lower value): 0.991 (inactive) and 1.02 (inactive); normalized growth (S. cerevisiae deletion strains, locus YNL175C, strain NOP13, stronger effect = lower value): 1.01 (inactive); normalized growth (S. cerevisiae deletion strains, locus YNL183C, strain NPR1, stronger effect = lower value): 0.918 (inactive); normalized growth (S. cerevisiae deletion strains, locus YNL197C, strain WHI3, stronger effect = lower value): 1.04 (inactive); normalized growth (S. cerevisiae deletion strains, locus YNL209W, strain ssb2, stronger effect = lower value): 1.02 (inactive); normalized growth (S. cerevisiae deletion strains, locus YNL224C, strain SQS1, stronger effect = lower value): 1.01 (inactive); normalized growth (S. cerevisiae deletion strains, locus YNL233W, strain BNI4, stronger effect = lower value): 0.977 (inactive); normalized growth (S. cerevisiae deletion strains, locus YNL248C, strain rpa49, stronger effect = lower value): 1.02 (inactive); normalized growth (S. cerevisiae deletion strains, locus YNL250W, strain rad50, stronger effect = lower value): 0.976 (inactive); normalized growth (S. cerevisiae deletion strains, locus YNL271C, strain bni1, stronger effect = lower value): 0.967 (inactive); normalized growth (S. cerevisiae deletion strains, locus YNL298W, strain CLA4, stronger effect = lower value): 0.966 (inactive); normalized growth (S. cerevisiae deletion strains, locus YNL307C, strain MCK1, stronger effect = lower value): 0.985 (inactive); normalized growth (S. cerevisiae deletion strains, locus YNL322C, strain KRE1 (second series), stronger effect = lower value): 1 (inactive); normalized growth (S. cerevisiae deletion strains, locus YNL322C, strain KRE1, stronger effect = lower value): 0.999 (inactive) and 1.02 (inactive); normalized growth (S. cerevisiae deletion strains, locus YNR049C, strain mso1, stronger effect = lower value): 1 (inactive); normalized growth (S. cerevisiae deletion strains, locus YNR052C, strain pop2, stronger effect = lower value): 0.982 (inactive); normalized growth (S. cerevisiae deletion strains, locus YOL006C, strain TOP1, stronger effect = lower value): 0.943 (inactive); normalized growth (S. cerevisiae deletion strains, locus YOL012C, strain htz1): 2.07 [resistant] (active); normalized growth (S. cerevisiae deletion strains, locus YOL147C, strain pex11, stronger effect = lower value): 0.976 (inactive); normalized growth (S. cerevisiae deletion strains, locus YOR001W, strain rrp6, stronger effect = lower value): 0.989 (inactive); normalized growth (S. cerevisiae deletion strains, locus YOR061W, strain CKA2, stronger effect = lower value): 0.991 (inactive); normalized growth (S. cerevisiae deletion strains, locus YOR069W, strain VPS5, stronger effect = lower value): 0.995 (inactive); normalized growth (S. cerevisiae deletion strains, locus YOR070C, strain gyp1, stronger effect = lower value): 1 (inactive); normalized growth (S. cerevisiae deletion strains, locus YOR080W, strain dia2, stronger effect = lower value): 0.985 (inactive); normalized growth (S. cerevisiae deletion strains, locus YOR083W, strain WHI5 (second series), stronger effect = lower value): 1.01 (inactive); normalized growth (S. cerevisiae deletion strains, locus YOR083W, strain WHI5, stronger effect = lower value): 0.977 (inactive); normalized growth (S. cerevisiae deletion strains, locus YOR106W, strain vam3, stronger effect = lower value): 1.02 (inactive); normalized growth (S. cerevisiae deletion strains, locus YOR136W, strain idh2, stronger effect = lower value): 0.982 (inactive); normalized growth (S. cerevisiae deletion strains, locus YOR144C, strain elg1, stronger effect = lower value): 0.976 (inactive); normalized growth (S. cerevisiae deletion strains, locus YOR184W, strain ser1, stronger effect = lower value): 0.971 (inactive); normalized growth (S. cerevisiae deletion strains, locus YOR231W, strain MKK1, stronger effect = lower value): 1.01 (inactive); normalized growth (S. cerevisiae deletion strains, locus YOR265W, strain rbl2, stronger effect = lower value): 1 (inactive); normalized growth (S. cerevisiae deletion strains, locus YOR270C, strain vph1, stronger effect = lower value): 1.06 (inactive); normalized growth (S. cerevisiae deletion strains, locus YOR290C, strain snf2, stronger effect = lower value): 1 (inactive); normalized growth (S. cerevisiae deletion strains, locus YOR316C, strain cot1, stronger effect = lower value): 0.974 (inactive); normalized growth (S. cerevisiae deletion strains, locus YPL051W, strain arl3, stronger effect = lower value): 0.995 (inactive); normalized growth (S. cerevisiae deletion strains, locus YPL055C, strain LGE1, stronger effect = lower value): 1.02 (inactive) and 1.01 (inactive); normalized growth (S. cerevisiae deletion strains, locus YPL078C, strain atp4, stronger effect = lower value): 1.01 (inactive); normalized growth (S. cerevisiae deletion strains, locus YPL106C, strain sse1, stronger effect = lower value): 0.971 (inactive); normalized growth (S. cerevisiae deletion strains, locus YPL240C, strain hsp82, stronger effect = lower value): 1 (inactive); normalized growth (S. cerevisiae deletion strains, locus YPL241C, strain CIN2, stronger effect = lower value): 1 (inactive) and 1.01 (inactive); normalized growth (S. cerevisiae deletion strains, locus YPL256C, strain CLN2, stronger effect = lower value): 0.97 (inactive); normalized growth (S. cerevisiae deletion strains, locus YPR119W, strain clb2, stronger effect = lower value): 0.968 (inactive); normalized growth (S. cerevisiae deletion strains, locus YPR141C, strain kar3, stronger effect = lower value): 0.976 (inactive); normalized growth (S. cerevisiae deletion strains, locus YPR163C, strain tif3, stronger effect = lower value): 0.971 (inactive); normalized growth (S. cerevisiae deletion strains, locus YPR167C, strain met16, stronger effect = lower value): 0.974 (inactive); normalized growth (S. cerevisiae deletion strains, strain wtn01, stronger effect = lower value): 0.969 (inactive); normalized growth (S. cerevisiae strains, strain wild type, stronger effect = lower value): 1 (inactive)

Source: PubChem BioAssay AID1159580 (chemical genetic matrix, 2015)
